pKd: −log10 of the molar value.
system: FLT3
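Also: kd values determined as follow-up on hits from a single-replicate KINOMEscan panel screen.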

Row | SMILES | pKd
1 | Cn1ccc2ncnc(Oc3ccc(NC(=O)Nc4ccccc4)cc3)c21 | 7.48
2 | O=C(Nc1n[nH]c2nc(-c3nccs3)c(Br)cc12)C1CC1 [SB-742251] | 6.72
3 | Cc1ccc(NC(=O)Nc2cc(C(C)(C)C)nn2-c2ccccc2)cc1 [GSK1014915] | 7.59

system: GAK

Row | SMILES | pKd
4 | Cc1ccc(-c2cc(-c3c[nH]nc3-c3ccccn3)ccn2)cc1 [GW684088] | 6.96
5 | CSc1nn2c(=O)cc(N3CCOCC3)nc2n1Cc1cccc(C(F)(F)F)c1C [GSK2363608] | < 5.00
6 | Fc1cc(Cl)ccc1Nc1ccnc2cc(I)ccc12 [GW551191] | 6.47

system: GSK3A

Row | SMILES | pKd
7 | O=C(Nc1n[nH]c2nc(-c3nccs3)c(Br)cc12)C1CCCC1 [SB-742609] | 7.21
8 | Cc1nnc(-c2ccc3occ(-c4ccc(S(C)=O)cc4)c3c2)[nH]1 (centres unmarked) | 6.72
9 | O=C(Nc1n[nH]c2nc(-c3nccs3)c(Br)cc12)C1CC1 [SB-742251] | 6.54

system: ICK

Row | SMILES | pKd
10 | O=C(Nc1n[nH]c2nc(-c3nccs3)c(Br)cc12)C1CCCC1 [SB-742609] | 6.66
11 | CS(=O)(=O)c1ccc(-c2nc3n(c2-c2ccncc2)CCC3)cc1 [SKF-105942] | < 5.00
12 | Cc1cc(N2Cc3ccccc3C2)nc(Nc2ccc(S(=O)(=O)N3CCOCC3)cc2)n1.Cl [GSK1669917] | < 5.00
13 | Cl.NC(=O)c1cccc(Nc2nccc(Nc3ccc(Oc4cccc(Cl)c4)c(Cl)c3)n2)c1 [GW659008] | < 5.00

system: IRAK3

Row | SMILES | pKd
14 | CCn1c(-c2ccccn2)nc2cnccc21 [SB-736398] | 5.12
15 | Cc1ccc(NC(=O)Nc2cccc(C(F)(F)F)c2)cc1 [GSK955403] | < 5.00
16 | CS(=O)(=O)c1ccc(-c2c(-c3ncn[nH]3)sc(N3CCOCC3)c2C#N)cc1 | < 5.00
17 | Cc1ccc(NC(=O)Nc2cccc(Cl)c2)cc1-c1ccc(C(=O)Nc2ccncc2)cc1 [GSK1398468] | < 5.00
18 | Cc1ccc(NC(=O)Nc2cc(C(C)(C)C)nn2-c2ccccc2)cc1 [GSK1014915] | < 5.00

system: JAK1(JH2domain-pseudokinase)

Row | SMILES | pKd
19 | COc1ccc2nc(-c3cccc(C)n3)nc(Nc3ccncc3)c2c1 [GSK204919] | 6.59
20 | Cc1nnc(-c2ccc3occ(-c4ccc(S(C)=O)cc4)c3c2)[nH]1 (centres unmarked) | 6.72
21 | Cc1cccc(-c2nc(Nc3ccc4[nH]ncc4c3)c3ccccc3n2)n1 [GW857175] | 6.19

system: JAK2(JH1domain-catalytic)

Row | SMILES | pKd
22 | CSc1nn2c(=O)cc(N3CCOCC3)nc2n1Cc1cccc(C(F)(F)F)c1C [GSK2363608] | < 5.00
23 | COc1ccc(CNC(=O)NC2CCN(c3ccnc(Nc4cc(OC)c(OC)c(OC)c4)n3)C2)cc1 (centres unmarked) [GSK1379748] | 6.46
24 | O=S(=O)(c1ccc(-c2ccnc3[nH]ccc23)cc1)N1CCCC1 [GSK846226] | 6.44
25 | Cl.NC(=O)c1cccc(Nc2nccc(Nc3ccc(Oc4cccc(Cl)c4)c(Cl)c3)n2)c1 [GW659008] | 6.40
26 | Cc1cccc(-c2cc(Nc3ccncc3)c3ccccc3n2)n1 [GSK223675] | < 5.00

Reference: PMC5540273 (PLoS ONE, 2017)
